Test results from patent US20200071711, “MODULAR CONSTRUCTION OF SYNTHETIC GENE CIRCUITS IN MAMMALIAN CELLS USING MATHEMATICAL MODELING OF CLOSED LOOP TRANSCRIPTIONAL REPRESSORS” (Tsinghua University, published 2020).

Columns and labels:
TALER22 = target: T1, TALER22 (synthetic, UniProt P14727 SEQ:1-806); assay: cell_activity; HEK293, two sites flanking CMVmini; details: tags: EYFP-2A upstream, SV40 NLS; dsDNA, one strand shown
T1 chain: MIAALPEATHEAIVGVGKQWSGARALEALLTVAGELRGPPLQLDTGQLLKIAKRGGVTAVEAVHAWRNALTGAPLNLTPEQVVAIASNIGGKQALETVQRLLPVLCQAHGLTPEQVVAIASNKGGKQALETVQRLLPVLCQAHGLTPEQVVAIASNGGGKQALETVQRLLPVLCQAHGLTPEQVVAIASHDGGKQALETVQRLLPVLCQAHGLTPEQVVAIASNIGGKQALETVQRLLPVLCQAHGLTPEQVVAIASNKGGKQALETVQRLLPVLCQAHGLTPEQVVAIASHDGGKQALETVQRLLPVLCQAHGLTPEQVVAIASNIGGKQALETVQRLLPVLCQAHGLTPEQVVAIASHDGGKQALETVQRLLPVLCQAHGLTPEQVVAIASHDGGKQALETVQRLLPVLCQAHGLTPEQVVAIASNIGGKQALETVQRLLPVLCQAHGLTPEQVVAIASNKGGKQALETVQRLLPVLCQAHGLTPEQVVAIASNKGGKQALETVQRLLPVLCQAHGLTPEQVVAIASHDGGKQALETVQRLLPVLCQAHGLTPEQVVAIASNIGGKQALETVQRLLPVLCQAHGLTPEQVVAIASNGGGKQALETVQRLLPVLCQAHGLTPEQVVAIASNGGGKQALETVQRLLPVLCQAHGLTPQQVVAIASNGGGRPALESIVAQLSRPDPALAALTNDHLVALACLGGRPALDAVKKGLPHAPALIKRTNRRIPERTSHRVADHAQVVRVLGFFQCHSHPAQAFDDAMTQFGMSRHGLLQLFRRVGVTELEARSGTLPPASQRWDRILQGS

TALER23 = target: T2, TALER23 (synthetic, UniProt P14727 SEQ:1-806); assay: cell_activity; HEK293, two sites flanking CMVmini; details: tags: EYFP-2A upstream, SV40 NLS; dsDNA, one strand shown
T2 chain: T1 chain

TAGTCAGCACCAGGCATTT
binding signal (TALER22): 4.66 fold repression

TCCGGATGCTCCTCTTAAT
binding signal (TALER23): 2.2 fold repression
